# Source: the supplement of paper PMC8728848
# The entries come from a sample that favours the strongest signals as a whole.
# B1: EPL1 (Trichoderma atroviride), A0PCX2 (protein)
# chain: MQLSNLFKLALFTAAVSADTVSYDTGYDDASRSLTVVSCSDGTNGLITRYHWQTQGQIPRFPYIGGAQAVAGWNSPNCGTCWKLTYSGKTIYVLAIDHTAAGFNIGLDAMNALTNGNAVALGRVSATASQVAVSNCGL
# What was measured:
# Assay in all cases: glycan array binding signal (z-score within array); higher = stronger binding
# Details in all cases: glycan notation: IUPAC condensed, linker removed
# [1] = molecular target: Fuc(a1-2)Gal(b1-3)GlcNAc6S
# Method in brief: (§1)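 Glycan array data were curated from 3228 arrays in the Consortium for Functional Glycomics database and kept only where the protein sequence was available. Glycan names were converted to IUPAC-condensed notation, and columns mapping to the same glycan were averaged. The binding signal is a within-array Z-score, averaged across arrays of the same protein sequence at different concentrations or buffers and across linkers. Negative Z-scores can be read as non-binding.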
# [2] = molecular target: Fuc(a1-2)Gal(b1-3)[Fuc(a1-4)]GlcNAc(b1-3)[Fuc(a1-3)[Gal(b1-4)]GlcNAc(b1-6)]Gal(b1-4)Glc
# Method in brief: as §1
# [3] = molecular target: Fuc(a1-2)Gal(b1-4)GlcNAc(b1-3)Gal(b1-4)GlcNAc(b1-2)Man(a1-3)[Fuc(a1-2)Gal(b1-4)GlcNAc(b1-3)Gal(b1-4)GlcNAc(b1-2)Man(a1-6)]Man(b1-4)GlcNAc(b1-4)GlcNAc
# Method in brief: as §1
# [4] = molecular target: Fuc(a1-2)Gal(b1-4)[Fuc(a1-3)]GlcNAc
# Method in brief: as §1
# [5] = molecular target: Fuc(a1-2)Gal6S(b1-3)GlcNAc
# Method in brief: as §1
# [6] = molecular target: Fuc(a1-2)[Gal(a1-3)]Gal(b1-3)GlcNAc(b1-2)Man(a1-3)[Fuc(a1-2)[Gal(a1-3)]Gal(b1-3)GlcNAc(b1-2)Man(a1-6)]Man(b1-4)GlcNAc(b1-4)[Fuc(a1-6)]GlcNAc
# Method in brief: as §1
# [7] = molecular target: Fuc(a1-2)[GalNAc(a1-3)]Gal(b1-4)[Fuc(a1-3)]GlcNAc(b1-3)GalNAc
# Method in brief: as §1
# [8] = molecular target: Fuc(a1-2)[GalNAc(b1-3)]Gal
# Method in brief: as §1
# [9] = molecular target: Fuc(a1-3)[Gal(b1-4)]GlcNAc(b1-2)Man
# Method in brief: as §1
# [10] = molecular target: Fuc(a1-3)[GalNAc(b1-4)]GlcNAc
# Method in brief: as §1
# [11] = molecular target: Fuc(a1-3)[GalNAc(b1-4)]GlcNAc6S
# Method in brief: as §1
# Fuc(a1-4)GlcNAc = molecular target: Fuc(a1-4)GlcNAc
# Method in brief: as §1
# [12] = molecular target: Gal(a1-3)Gal(b1-4)GlcNAc(b1-2)Man(a1-3)[Gal(a1-3)Gal(b1-4)GlcNAc(b1-2)Man(a1-6)]Man(b1-4)GlcNAc(b1-4)GlcNAc
# Method in brief: as §1
# [13] = molecular target: Gal(a1-3)Gal(b1-4)[Fuc(a1-3)]GlcNAc(b1-2)Man(a1-3)[Gal(a1-3)Gal(b1-4)[Fuc(a1-3)]GlcNAc(b1-2)Man(a1-6)]Man(b1-4)GlcNAc(b1-4)GlcNAc
# Method in brief: as §1
# Gal(a1-3)GalNAc = molecular target: Gal(a1-3)GalNAc
# Method in brief: as §1
# [14] = molecular target: Gal(b1-3)GlcNAc(b1-3)Gal(b1-4)Glc
# Method in brief: as §1
# [15] = molecular target: Gal(b1-3)GlcNAc(b1-3)Gal(b1-4)GlcNAc
# Method in brief: as §1
# [16] = molecular target: Gal(b1-3)GlcNAc(b1-3)Gal(b1-4)GlcNAc(b1-2)[Gal(b1-3)GlcNAc(b1-3)Gal(b1-4)GlcNAc(b1-6)]Man(a1-6)[Gal(b1-3)GlcNAc(b1-3)Gal(b1-4)GlcNAc(b1-2)Man(a1-3)]Man(b1-4)GlcNAc(b1-4)[Fuc(a1-6)]GlcNAc
# Method in brief: as §1
# [17] = molecular target: Gal(b1-3)[Fuc(a1-4)]GlcNAc(b1-6)GalNAc
# Method in brief: as §1
# [18] = molecular target: Gal(b1-4)GlcNAc(b1-2)[Gal(b1-4)GlcNAc(b1-4)]Man(a1-3)[Gal(b1-4)GlcNAc(b1-2)[Gal(b1-4)GlcNAc(b1-6)]Man(a1-6)]Man(b1-4)GlcNAc(b1-4)GlcNAc
# Method in brief: as §1
# [19] = molecular target: Gal(b1-4)GlcNAc(b1-3)Gal(b1-3)GlcNAc
# Method in brief: as §1
# [20] = molecular target: Gal(b1-4)GlcNAc(b1-3)Gal(b1-4)Glc
# Method in brief: as §1
# [21] = molecular target: Gal(b1-4)GlcNAc(b1-3)Gal(b1-4)GlcNAc(b1-3)Gal(b1-4)GlcNAc
# Method in brief: as §1
# Gal3S(b1-3)GlcNAc = molecular target: Gal3S(b1-3)GlcNAc
# Method in brief: as §1
# Gal3S(b1-4)GlcNAc = molecular target: Gal3S(b1-4)GlcNAc
# Method in brief: as §1
# [22] = molecular target: Gal3S(b1-4)[Fuc(a1-3)]GlcNAc
# Method in brief: as §1
# Gal4S(b1-4)GlcNAc = molecular target: Gal4S(b1-4)GlcNAc
# Method in brief: as §1
# GalNAc(b1-4)GlcNAc = molecular target: GalNAc(b1-4)GlcNAc
# Method in brief: as §1
# [23] = molecular target: GlcNAc(a1-4)Gal(b1-3)GlcNAc
# Method in brief: as §1
# [24] = molecular target: GlcNAc(a1-6)Gal(b1-4)GlcNAc
# Method in brief: as §1
binder,measurement,setting,value
B1,glycan array binding signal (z-score),[1],-0.466
same,glycan array binding signal (z-score),[2],-0.315
same,glycan array binding signal (z-score),[3],-0.05
same,glycan array binding signal (z-score),[4],0.212
same,glycan array binding signal (z-score),[5],-0.249
same,glycan array binding signal (z-score),[6],0.105
same,glycan array binding signal (z-score),[7],21.1
same,glycan array binding signal (z-score),[8],-0.54
same,glycan array binding signal (z-score),[9],0.185
same,glycan array binding signal (z-score),[10],0.203
same,glycan array binding signal (z-score),[11],-0.245
same,glycan array binding signal (z-score),Fuc(a1-4)GlcNAc,3.1
same,glycan array binding signal (z-score),[12],0.847
same,glycan array binding signal (z-score),[13],0.929
same,glycan array binding signal (z-score),Gal(a1-3)GalNAc,-0.034
same,glycan array binding signal (z-score),[14],1.82
same,glycan array binding signal (z-score),[15],-0.163
same,glycan array binding signal (z-score),[16],0.678
same,glycan array binding signal (z-score),[17],-0.249
same,glycan array binding signal (z-score),[18],0.128
same,glycan array binding signal (z-score),[19],-0.08
same,glycan array binding signal (z-score),[20],-0.362
same,glycan array binding signal (z-score),[21],0.071
same,glycan array binding signal (z-score),Gal3S(b1-3)GlcNAc,0.668
same,glycan array binding signal (z-score),Gal3S(b1-4)GlcNAc,0.311
same,glycan array binding signal (z-score),[22],-0.154
same,glycan array binding signal (z-score),Gal4S(b1-4)GlcNAc,0.422
same,glycan array binding signal (z-score),GalNAc(b1-4)GlcNAc,1.34
same,glycan array binding signal (z-score),[23],0.056
same,glycan array binding signal (z-score),[24],-0.234
